Results filed as inconclusive are left out. Calls of active or inactive are those of the source. Calls follow the shape of the dose curve; as a rule, active = well fitted inhibition curve with a large enough effect in the signal ratio in the repeat runs (not every such curve was filed as active); inconclusive = weak or mixed curves, or effect the other way; inactive = no such curve, though single readings can be large or run the other way; the % refers to the signal ratio.

The source of these data is PubChem BioAssay (Tox21).
% is scaled to controls: 0 for no effect and ±100 for the full control effect.

Peroxisome proliferator-activated receptor delta (Homo sapiens), sequence (Q03181 whole entry, looked up): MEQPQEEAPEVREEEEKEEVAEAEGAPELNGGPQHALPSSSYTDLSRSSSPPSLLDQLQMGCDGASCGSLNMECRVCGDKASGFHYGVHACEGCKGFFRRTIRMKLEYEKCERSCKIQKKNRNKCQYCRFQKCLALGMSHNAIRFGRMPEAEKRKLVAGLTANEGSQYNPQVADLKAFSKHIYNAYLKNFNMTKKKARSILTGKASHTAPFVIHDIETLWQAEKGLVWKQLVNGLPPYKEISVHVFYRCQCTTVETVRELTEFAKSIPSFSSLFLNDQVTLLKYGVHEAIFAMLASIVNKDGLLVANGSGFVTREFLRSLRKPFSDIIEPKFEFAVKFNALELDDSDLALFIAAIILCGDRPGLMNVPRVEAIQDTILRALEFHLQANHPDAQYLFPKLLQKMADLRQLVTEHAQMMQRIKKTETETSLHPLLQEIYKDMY

The experiment addresses Peroxisome proliferator-activated receptor delta (Homo sapiens) (UniProt Q03181). The experiment can be described thus: qHTS assay to identify small molecule antagonists of the peroxisome proliferator-activated receptor delta (PPARd) signaling pathway (AID 743215).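 Also: cells stimulated with agonist L165041 at 300 nM final during compound exposure.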 The conditions noted are these: HEK293H PPARd-UAS-bla, beta-lactamase FRET ratio, antagonist, 17 h; series mostly up to 62 µM. The text has this:
U.S. Tox21 Program National Center for Advancing Translational Sciences [NCATS] NIH Chemical Genomics Center [NCGC] U.S. Environmental Protection Agency [EPA] National Institutes of Environmental Health Sciences [NIEHS] National Toxicology Program [NTP] U.S. Food and Drug Administration [FDA] Tox21 Assay Overview: The peroxisome proliferator-activated receptors (PPARs) are lipid-activated transcription factors of the nuclear receptor superfamily with three distinct subtypes namely PPAR alpha, PPAR delta (PPARd) and PPAR gamma. All these subtypes heterodimerizes with Retinoid X receptor (RXR) and have different physiological functions. […] To identify the compounds that inhibit PPAR-delta signaling, GeneBLAzer PPAR delta UAS-bla HEK293H cell line (Invitrogen, Carlsbad, CA, USA) containing a beta-lactamase reporter gene under the control of an Upstream Activator Sequence (UAS) was used to screen the Tox21 compound library.
Tox21 Assay Protocol Summary: PPARd-bla cells were dispensed at 3000 cells/5uL/well in 1536-well black wall/clear bottom plates using a Multidrop Combi (Thermo Fisher Scientific, Waltham, MA) dispenser. After the assay plates were incubated at 37 C and 5% CO2 for 5 h, 23 nL of compounds dissolved in DMSO, positive controls or DMSO only was transferred to the assay plate by a Pintool station (Kalypsys, San Diego, CA), followed by addition of 1ul L165041 (300 nM, final concentration in the wells). The assay plates were incubated at 37 C for 17 h, and then 1 uL of LiveBLAzerTM B/G FRET substrate was added using a Bioraptr Flying Reagent Dispenser (FRD) workstation (Beckman Coulter, Indianapolis, IN, USA). The assay plates were incubated at room temperature for 2 h and fluorescence intensity was measured by an Envision plate reader (PerkinElmer, Shelton, CT).
For `CC(=O)c1ccc2c(c1)CCCC2`, the result was inactive.
Same read-out and setting: under `CCC(O)C(C)(C)C` (stereo not given) stands “inactive”; under `Cc1ccccc1C(=O)N1CC/C(=N\OS(=O)(=O)O)c2ccc(Cl)cc21`, “inactive”; under `NCCc1ccn[nH]1`, “inactive”.
Regarding `CCOC(=O)C(C)(C)C`, the result was inactive.
Still for that read-out and setting: under `Nc1ccc(S(=O)(=O)Nc2ccccn2)cc1` stands “inactive”.
On to `O=c1[nH]c(=O)c2[nH]c(=O)[nH]c2[nH]1`, for which the ratio activity, negative = inhibition is -0.0973% [at 13.7 µM] (inactive).
`CC1CCC(C(C)(C)S)C(=O)C1` (stereo not given): the outcome was inactive.
Still for that read-out and setting: under `CN=C(NC#N)NCCSCc1csc(N=C(N)N)n1` stands “inactive”; under `O=S(=O)(O)SSS(=O)(=O)O`, “inactive”; under `C=CCOCC(O)CCl` (stereo not given), “inactive”.
The same measure, in the same setting: under `CCCCCC1CCCC(=O)O1` (stereo not given) stands “inactive”; under `CCN(CCO)c1cccc(C)c1`, “inactive”.
Same read-out and setting: with `CC(=O)OCC(=O)[C@@]1(O)[C@H](OC(C)=O)C[C@H]2[C@@H]3CCC4=CC(=O)C=C[C@]4(C)[C@@]3(F)[C@@H](O)C[C@@]21C` the entry was “inactive”; with `CC(CC(=O)O)CC(C)(C)C` (stereo not given), “inactive”.
With `CCC(C)(CCC(C)C)C(=O)[O-].CCC(C)(CCC(C)C)C(=O)[O-].[Zn+2]` (stereo not given), the result was inactive.
The same measure, in the same setting: with `CC(Cl)COP(=O)(OCC(C)Cl)OCC(C)Cl` (stereo not given) the entry was “inactive”; with `CN[C@@H]1[C@@H](O)[C@@H](O[C@@H]2[C@H](O)[C@H](O[C@H]3OC(CN)=CC[C@H]3N)[C@@H](N)C[C@H]2N)OCC1(C)O` (stereo not given in full), “inactive”; with `CCCC(C)CC` (stereo not given), “inactive”.
On the same count and under the same terms, under `CCN1CN(CC)CN(CC)C1` stands “inactive”; under `Cc1nc([N+](=O)[O-])cn1-c1ccc([N+](=O)[O-])cc1`, “inactive”; under `COc1cc2c(Nc3ccc(Br)cc3F)ncnc2cc1OCC1CCN(C)CC1`, “inactive”.
On the same count and under the same terms, under `CCC(C)(C)C1CCC(=O)CC1` stands “inactive”; under `CCC1Nc2cc(Cl)c(S(N)(=O)=O)cc2S(=O)(=O)N1` (stereo not given), “inactive”.
Turning to `CC(=O)OC[C@H]1O[C@@H](OC(C)=O)[C@H](OC(C)=O)[C@@H]1OC(C)=O`, the result was inactive.
Same read-out and setting: under `CCCCCCCC/C=C\CCCCCCCC(=O)OC[C@@H](O)[C@H]1OC[C@H](O)[C@H]1O` stands “inactive”; under `COc1cc([N+](=O)[O-])ccc1N`, “inactive”.
Still for that read-out and setting: with `CC(C)(C)NCCO` the entry was “inactive”; with `O=S(=O)(O)CCO`, “inactive”.
In the case of `CN(C)CCCNCCC#N`, the result was inactive.
Same read-out and setting: under `O=P(O)(O)OCC(O)CO` (stereo not given) stands “inactive”.
Still for that read-out and setting: under `CC(=O)OCCCc1ccccc1` stands “inactive”.
Take `CNC(=O)NC`: the result was inactive.
The same measure, in the same setting: with `CC(=O)c1ccc(OCC(=O)N2CCCCC2)cc1` the entry was “inactive”; with `CC(=O)/C=C/c1ccco1`, “inactive”.
Consider `NC(Cc1c[nH]c2ccccc12)C(=O)O` (stereo not given), for which the result was inactive.
The same measure, in the same setting: under `CO[Si](CCCCl)(OC)OC` stands “inactive”.
`O=C(O)C(=O)Nc1cccc(-c2nn[nH]n2)c1`: the outcome was inactive.
The same measure, in the same setting: with `O=C(Nc1cccc(C2=NCCN2)c1)Nc1cccc(C2=NCCN2)c1` the entry was “inactive”.
Still for that read-out and setting: with `CC(=O)Nc1ccc(C)cc1` the entry was “inactive”.
